According to PMC5540273 (PLoS ONE, 2017):
Like-named read-outs stand apart in the source and are kept apart here.

How the values were obtained:
Conditions in all cases: n = 1
[1] = system: PHKG1
[2] = system: PHKG2
[3] = system: PIK3C2B
[4] = system: PIK3C2G
[5] = system: PIK3CA
[6] = system: PIK3CB
[7] = system: PIK3CD
[8] = system: PIK3CG
[9] = system: T1, PIK4CB
T1 construct: gene PI4KB

[10] = system: PIKFYVE
[11] = concentration: 1 μM, replicates: in singlicate
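Further: KINOMEscan kinase panel screen.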

SMILES | %Inh [1, 11] [%] | %Inh [2, 11] [%] | %Inh [3, 11] [%] | %Inh [4, 11] [%] | %Inh [5, 11] [%] | %Inh [6, 11] [%] | %Inh [7, 11] [%] | %Inh [8, 11] [%] | %Inh [9, 11] [%] | %Inh [10, 11] [%] | %Inh ([1]; 1 µM) [%] | %Inh ([2]; 1 µM) [%] | %Inh ([3]; 1 µM) [%] | %Inh ([4]; 1 µM) [%] | %Inh ([5]; 1 µM) [%] | %Inh ([6]; 1 µM) [%] | %Inh ([7]; 1 µM) [%] | %Inh ([8]; 1 µM) [%] | %Inh ([9]; 1 µM) [%] | %Inh ([10]; 1 µM) [%]
COC(=O)c1c(-c2ccccc2)c2cc(C(=O)O)ccc2c(=O)n1Cc1ccccc1 | 0 | 24 | 3 | 0 | 0 | 13 | 0 | 7 | 0 | 2 | – | – | – | – | – | – | – | – | – | –
COc1cc2ncnc(Nc3ccc4nc(-c5ccccc5)[nH]c4c3)c2cc1OC.Cl [GW282450] | 0 | 6 | 0 | 0 | 0 | 0 | 0 | 0 | 0 | 0 | – | – | – | – | – | – | – | – | – | –
CN1C(=O)C(Nc2ccc(Cl)c(C(=O)O)c2)=C(c2ccc(Cl)cc2)C1=O [SB-404290] | 0 | 0 | 34 | 20 | 7 | 0 | 0 | 23 | 16 | 13 | – | – | – | – | – | – | – | – | – | –
COc1cc2nccc(Nc3ccc(NC(=O)c4ccc(C)cc4)c(O)c3)c2cc1OC.Cl [GW440132] | 15 | 0 | 100 | 0 | 100 | 0 | 0 | 100 | 0 | 0 | – | – | – | – | – | – | – | – | – | –
O=C(Nc1n[nH]c2cc(-c3cccc(F)c3F)ccc12)C1CC1 [SB-733894] | 3 | 25 | 17 | 15 | 0 | 0 | 0 | 19 | 8 | 100 | – | – | – | – | – | – | – | – | – | –
O=C(Nc1ccc2c(c1)OCO2)NC1CCN(c2ccnc(Nc3ccc(F)cc3)n2)C1 (stereo not drawn) [GSK1379724] | 0 | 0 | 0 | 0 | 0 | 0 | 10 | 0 | 39 | 0 | – | – | – | – | – | – | – | – | – | –
O=c1cc(N2CCOCC2)nc2n(Cc3cccc(Cl)c3Cl)ccn12 [GSK2286295] | 0 | 19 | 22 | 0 | 20 | 98.7 | 89 | 50 | 0 | 0 | – | – | – | – | – | – | – | – | – | –
C[C@@H]1CCCCN1c1cc(-c2ccc3c(N)n[nH]c3c2)nc(N)n1 [GSK2258759] | 0 | 0 | 0 | 0 | 0 | 0 | 0 | 0 | 0 | 7 | – | – | – | – | – | – | – | – | – | –
Cc1cccc(-c2nc(Nc3cccc(C(N)=O)c3)c3ccccc3n2)n1 [GW876019] | 0 | 8 | 0 | 44 | 0 | 0 | 48 | 0 | 0 | 16 | – | – | – | – | – | – | – | – | – | –
O=C(Nc1ccccc1)Nc1cccc(Oc2ccc3nccn3n2)c1 | 0 | 9 | 0 | 0 | 0 | 0 | 14 | 6 | 0 | 0 | – | – | – | – | – | – | – | – | – | –
Cc1cc(N2Cc3ccccc3C2)nc(Nc2ccc(S(=O)(=O)N3CCOCC3)cc2)n1.Cl [GSK1669917] | 14 | 0 | 0 | 0 | 0 | 0 | 0 | 48 | 100 | 0 | – | – | – | – | – | – | – | – | – | –
Cc1ccc(NC(=O)Nc2cccc(C(F)(F)F)c2)cc1 [GSK955403] | – | – | – | – | – | – | – | – | – | – | 12 | 15 | 1 | 36 | 5 | 0 | 0 | 9 | 0 | 0
Cc1nnc(-c2ccc3occ(-c4ccc(S(C)=O)cc4)c3c2)[nH]1 (stereo not drawn) | 15 | 16 | 3 | 17 | 9 | 28 | 0 | 5 | 0 | 17 | – | – | – | – | – | – | – | – | – | –
CCn1c(-c2cccnc2O)nc2cnccc21 [SB-736715] | 0 | 3 | 0 | 0 | 0 | 0 | 0 | 1 | 24 | 22 | – | – | – | – | – | – | – | – | – | –
Fc1cccc(COc2nnc(-c3ccc4c(c3)CCO4)o2)c1 | 0 | 0 | 0 | 0 | 0 | 14 | 17 | 7 | 0 | 24 | – | – | – | – | – | – | – | – | – | –
Fc1cc(Cl)ccc1Nc1ccnc2cc(-c3ccc(CN4CCCCC4)o3)ccc12 [GW560116] | 0 | 0 | 0 | 0 | 0 | 0 | 0 | 0 | 0 | 0 | – | – | – | – | – | – | – | – | – | –
O=S(=O)(c1ccc(-c2ccnc3[nH]ccc23)cc1)N1CCCC1 [GSK846226] | 0 | 10 | 3 | 0 | 8 | 0 | 0 | 14 | 23 | 0 | – | – | – | – | – | – | – | – | – | –
Cc1c(Cn2ccn3c(=O)cc(N4CCOCC4)nc23)cccc1C(F)(F)F [GSK2289044] | 0 | 10 | 20 | 6 | 21 | 100 | 92 | 29 | 0 | 0 | – | – | – | – | – | – | – | – | – | –

SMILES | %Inh [1, 11] [%] | %Inh [2, 11] [%] | %Inh [3, 11] [%] | %Inh [4, 11] [%] | %Inh [5, 11] [%] | %Inh [6, 11] [%] | %Inh [7, 11] [%] | %Inh [8, 11] [%] | %Inh [9, 11] [%] | %Inh [10, 11] [%] | %Inh ([1]; 1 µM) [%] | %Inh ([2]; 1 µM) [%] | %Inh ([3]; 1 µM) [%] | %Inh ([4]; 1 µM) [%] | %Inh ([5]; 1 µM) [%] | %Inh ([6]; 1 µM) [%] | %Inh ([7]; 1 µM) [%] | %Inh ([8]; 1 µM) [%] | %Inh ([9]; 1 µM) [%] | %Inh ([10]; 1 µM) [%]
Cc1cc(-c2ccc3c(c2)CC[C@@H](N[C@@H](C)c2ccccc2)C3)cnc1N.Cl [GW412617] | 21 | 3 | 0 | 0 | 1 | 0 | 0 | 0 | 1 | 0 | – | – | – | – | – | – | – | – | – | –
CS(=O)(=O)c1ccc(-c2nc3n(c2-c2ccncc2)CCC3)cc1 [SKF-105942] | 3 | 0 | 0 | 0 | 0 | 0 | 0 | 0 | 100 | 0 | – | – | – | – | – | – | – | – | – | –
COc1ccc2nc(-c3cccc(C)n3)nc(Nc3ccncc3)c2c1 [GSK204919] | 0 | 0 | 3 | 0 | 0 | 0 | 0 | 0 | 5 | 81 | – | – | – | – | – | – | – | – | – | –
Cc1ccc(NC(=O)Nc2cc(C(C)(C)C)nn2-c2ccccc2)cc1 [GSK1014915] | 4 | 0 | 0 | 0 | 0 | 0 | 0 | 0 | 4 | 0 | – | – | – | – | – | – | – | – | – | –
NC(=O)c1nnc2ccccc2c1N | 0 | 10 | 40 | 14 | 40 | 0 | 39 | 44 | 1 | 4 | – | – | – | – | – | – | – | – | – | –
CC(C)(C)c1ccc(C(=O)Nc2cn3cc(-c4cccnc4)ccc3n2)cc1 | 8 | 34 | 0 | 24 | 0 | 45 | 0 | 0 | 16 | 22 | – | – | – | – | – | – | – | – | – | –
COc1ccc(Nc2nccc(-c3cccc(NC(=O)c4cc5cc(F)ccc5[nH]4)c3)n2)cc1 [GSK1229782] | 19 | 0 | 0 | 0 | 0 | 0 | 0 | 2 | 0 | 6 | – | – | – | – | – | – | – | – | – | –
O=C(O)COc1ncnc2cc(-c3ccc4[nH]ncc4c3)sc12 | 13 | 3 | 0 | 23 | 0 | 47 | 5 | 0 | 35 | 12 | – | – | – | – | – | – | – | – | – | –
Cc1cc(NCC(c2ccccc2)c2ccccc2)nc(NCc2ccc(C(F)(F)F)cc2)n1 [GW497681] | 0 | 0 | 0 | 0 | 0 | 0 | 0 | 0 | 0 | 0 | – | – | – | – | – | – | – | – | – | –
Cl.NC(=O)c1cccc(Nc2nccc(Nc3ccc(Oc4cccc(Cl)c4)c(Cl)c3)n2)c1 [GW659008] | 4 | 0 | 0 | 0 | 0 | 0 | 0 | 0 | 82 | 0 | – | – | – | – | – | – | – | – | – | –
COc1ccccc1-c1ccc2c(NC(=O)C3CC3)n[nH]c2n1 [SB-711239] | 1 | 0 | 0 | 45 | 0 | 25 | 23 | 0 | 0 | 17 | – | – | – | – | – | – | – | – | – | –
Cc1cccc(-c2nc(-c3ccc(S(C)(=O)=O)cc3)sc2-c2ccnc(NCCc3ccccc3)c2)c1 | 0 | 9 | 0 | 18 | 1 | 11 | 26 | 17 | 0 | 0 | – | – | – | – | – | – | – | – | – | –
Cc1cccc(-c2nc(C)cc(Nc3ccncc3)n2)n1 [GSK257997] | 0 | 7 | 0 | 0 | 3 | 0 | 0 | 5 | 0 | 27 | – | – | – | – | – | – | – | – | – | –
CC(=O)Nc1nc2cnc(Nc3cc(NC(=O)c4cccc(CCC#N)c4)ccc3C)nc2s1 | 0 | 8 | 9 | 78 | 2 | 0 | 0 | 8 | 0 | 0 | – | – | – | – | – | – | – | – | – | –
Cc1ccc(-c2cc(-c3c[nH]nc3-c3ccccn3)ccn2)cc1 [GW684088] | 0 | 27 | 0 | 1 | 2 | 8 | 1 | 4 | 2 | 30 | – | – | – | – | – | – | – | – | – | –
Cl.O=C(Nc1cccc(-c2nn3ncccc3c2-c2ccnc(Nc3cccnc3)n2)c1)c1c(F)cccc1F [GSK312879] | 8 | 18 | 0 | 0 | 0 | 0 | 0 | 0 | 11 | 52 | – | – | – | – | – | – | – | – | – | –
O=C1NC(=O)C(N2CCc3ccccc32)=C1c1ccccc1Cl [SB-373598] | 0 | 23 | 1 | 0 | 0 | 0 | 10 | 12 | 0 | 0 | – | – | – | – | – | – | – | – | – | –
COC(=O)c1c(-c2ccccc2)c2cc(OC)ccc2c(=O)n1Cc1ccccc1 | 7 | 31 | 0 | 0 | 3 | 14 | 5 | 0 | 0 | 13 | – | – | – | – | – | – | – | – | – | –
